In ChEMBL document CHEMBL2218924, “A broad activity screen in support of a chemogenomic map for kinase signalling research and drug discovery” (Biochem J, 2013):

Experiments:
[1] = target: T1, Tyrosine-protein kinase ITK/TSK (Homo sapiens) (UniProt Q08881); conditions: at 10 µM
T1 sequence (whole entry): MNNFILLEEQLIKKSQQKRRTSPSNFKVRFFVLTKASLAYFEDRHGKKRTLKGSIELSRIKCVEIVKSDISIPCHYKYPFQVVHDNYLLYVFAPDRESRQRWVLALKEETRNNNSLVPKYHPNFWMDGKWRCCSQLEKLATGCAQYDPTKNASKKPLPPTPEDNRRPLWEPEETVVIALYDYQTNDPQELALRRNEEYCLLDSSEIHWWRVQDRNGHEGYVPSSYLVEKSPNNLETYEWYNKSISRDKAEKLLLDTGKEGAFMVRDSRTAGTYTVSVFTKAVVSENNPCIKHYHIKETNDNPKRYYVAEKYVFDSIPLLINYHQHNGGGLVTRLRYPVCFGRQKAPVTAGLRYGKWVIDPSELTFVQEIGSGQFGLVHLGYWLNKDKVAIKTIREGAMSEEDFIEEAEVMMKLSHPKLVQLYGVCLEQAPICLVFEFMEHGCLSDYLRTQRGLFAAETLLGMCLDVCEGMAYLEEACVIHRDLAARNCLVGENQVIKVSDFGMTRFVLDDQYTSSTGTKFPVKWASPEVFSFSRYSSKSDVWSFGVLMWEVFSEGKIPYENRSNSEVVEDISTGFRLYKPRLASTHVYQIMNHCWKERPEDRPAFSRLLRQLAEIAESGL

[2] = target: Tyrosine-protein kinase JAK2 (Homo sapiens) (UniProt O60674); conditions: at 1 µM
[3] = target: Tyrosine-protein kinase JAK2 (Homo sapiens) (UniProt O60674); conditions: at 10 µM
[4] = target: T2, Tyrosine-protein kinase JAK3 (Homo sapiens) (UniProt P52333); conditions: at 1 µM
T2 sequence (whole entry): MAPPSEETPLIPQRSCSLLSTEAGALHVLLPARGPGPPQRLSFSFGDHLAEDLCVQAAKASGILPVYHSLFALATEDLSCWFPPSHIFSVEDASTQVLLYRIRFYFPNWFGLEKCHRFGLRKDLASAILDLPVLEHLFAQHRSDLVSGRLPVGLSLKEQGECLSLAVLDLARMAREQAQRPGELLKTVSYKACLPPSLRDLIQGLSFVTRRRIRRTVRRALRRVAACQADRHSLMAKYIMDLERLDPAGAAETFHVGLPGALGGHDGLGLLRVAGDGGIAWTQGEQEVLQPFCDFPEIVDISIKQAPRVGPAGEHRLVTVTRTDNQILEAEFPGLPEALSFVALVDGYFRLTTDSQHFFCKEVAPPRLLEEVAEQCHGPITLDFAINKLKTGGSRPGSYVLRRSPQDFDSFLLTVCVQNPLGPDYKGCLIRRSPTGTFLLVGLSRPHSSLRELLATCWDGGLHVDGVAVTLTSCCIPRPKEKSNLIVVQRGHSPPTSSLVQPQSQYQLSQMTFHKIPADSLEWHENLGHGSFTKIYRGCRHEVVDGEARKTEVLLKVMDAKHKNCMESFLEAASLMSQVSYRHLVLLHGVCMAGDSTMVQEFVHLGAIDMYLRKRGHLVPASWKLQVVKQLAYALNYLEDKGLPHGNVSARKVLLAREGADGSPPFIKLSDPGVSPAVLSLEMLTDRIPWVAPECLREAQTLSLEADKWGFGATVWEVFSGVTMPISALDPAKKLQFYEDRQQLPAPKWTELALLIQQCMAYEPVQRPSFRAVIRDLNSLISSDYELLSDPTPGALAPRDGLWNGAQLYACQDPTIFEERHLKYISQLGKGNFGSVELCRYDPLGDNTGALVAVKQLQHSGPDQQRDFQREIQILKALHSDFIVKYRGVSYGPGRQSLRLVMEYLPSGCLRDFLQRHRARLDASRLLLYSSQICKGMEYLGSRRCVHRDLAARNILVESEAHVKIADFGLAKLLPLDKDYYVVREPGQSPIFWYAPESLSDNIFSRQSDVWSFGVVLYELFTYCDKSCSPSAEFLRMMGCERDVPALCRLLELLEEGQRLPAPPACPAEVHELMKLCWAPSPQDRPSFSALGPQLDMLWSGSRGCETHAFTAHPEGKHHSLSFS

[5] = target: T2, Tyrosine-protein kinase JAK3 (Homo sapiens); conditions: at 10 µM
[6] = target: Mitogen-activated protein kinase 8 (Homo sapiens) (UniProt P45983); conditions: at 1 µM
[7] = target: Mitogen-activated protein kinase 8 (Homo sapiens) (UniProt P45983); conditions: at 10 µM
[8] = target: Mitogen-activated protein kinase 9 (Homo sapiens) (UniProt P45984); conditions: at 1 µM
[9] = target: Mitogen-activated protein kinase 9 (Homo sapiens) (UniProt P45984); conditions: at 10 µM
[10] = target: Mitogen-activated protein kinase 10 (Homo sapiens) (UniProt P53779); conditions: at 1 µM
[11] = target: Mitogen-activated protein kinase 10 (Homo sapiens) (UniProt P53779); conditions: at 10 µM
[12] = target: Vascular endothelial growth factor receptor 2 (Homo sapiens) (UniProt P35968); conditions: at 1 µM
[13] = target: Vascular endothelial growth factor receptor 2 (Homo sapiens) (UniProt P35968); conditions: at 10 µM
[14] = target: LIM domain kinase 1 (Homo sapiens) (UniProt P53667); conditions: at 1 µM
[15] = target: LIM domain kinase 1 (Homo sapiens) (UniProt P53667); conditions: at 10 µM
[16] = target: T3, Serine/threonine-protein kinase STK11 (Homo sapiens) (UniProt Q15831); conditions: at 1 µM
T3 sequence (whole entry): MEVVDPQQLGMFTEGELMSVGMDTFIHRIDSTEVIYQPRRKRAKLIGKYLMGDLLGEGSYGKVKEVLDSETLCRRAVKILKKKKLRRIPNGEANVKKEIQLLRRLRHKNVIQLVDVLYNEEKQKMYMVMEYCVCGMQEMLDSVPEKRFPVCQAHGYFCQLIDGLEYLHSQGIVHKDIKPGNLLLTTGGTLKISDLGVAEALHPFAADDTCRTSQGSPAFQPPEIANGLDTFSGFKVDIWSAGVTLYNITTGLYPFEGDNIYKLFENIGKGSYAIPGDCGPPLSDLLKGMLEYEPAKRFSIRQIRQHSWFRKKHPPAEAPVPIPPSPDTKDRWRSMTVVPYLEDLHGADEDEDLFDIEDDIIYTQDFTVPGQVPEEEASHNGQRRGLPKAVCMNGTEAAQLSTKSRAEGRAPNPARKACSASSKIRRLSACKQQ

[17] = target: T3, Serine/threonine-protein kinase STK11 (Homo sapiens); conditions: at 10 µM
[18] = target: Serine/threonine-protein kinase 10 (Homo sapiens) (UniProt O94804); conditions: at 1 µM
[19] = target: Serine/threonine-protein kinase 10 (Homo sapiens) (UniProt O94804); conditions: at 10 µM
[20] = target: Tyrosine-protein kinase Lck (Homo sapiens) (UniProt P06239); conditions: at 1 µM
Tyrosine-protein kinase Lck (Homo sapiens), sequence (P06239 2-509 limits assumed): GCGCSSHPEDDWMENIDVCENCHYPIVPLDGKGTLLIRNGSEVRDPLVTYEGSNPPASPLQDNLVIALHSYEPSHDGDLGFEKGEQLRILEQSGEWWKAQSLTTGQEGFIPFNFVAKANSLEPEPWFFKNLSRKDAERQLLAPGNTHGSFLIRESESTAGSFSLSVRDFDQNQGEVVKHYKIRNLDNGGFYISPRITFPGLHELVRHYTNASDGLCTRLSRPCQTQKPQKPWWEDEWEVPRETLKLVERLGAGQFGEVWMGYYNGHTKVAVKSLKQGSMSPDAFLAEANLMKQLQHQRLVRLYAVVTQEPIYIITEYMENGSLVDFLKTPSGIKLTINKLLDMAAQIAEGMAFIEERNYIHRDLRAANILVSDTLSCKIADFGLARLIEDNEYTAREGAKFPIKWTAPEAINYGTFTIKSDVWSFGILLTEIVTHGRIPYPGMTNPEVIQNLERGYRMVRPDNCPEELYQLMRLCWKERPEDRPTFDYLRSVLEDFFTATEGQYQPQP

Mitogen-activated protein kinase 9 (Homo sapiens), sequence (P45984 whole entry, looked up): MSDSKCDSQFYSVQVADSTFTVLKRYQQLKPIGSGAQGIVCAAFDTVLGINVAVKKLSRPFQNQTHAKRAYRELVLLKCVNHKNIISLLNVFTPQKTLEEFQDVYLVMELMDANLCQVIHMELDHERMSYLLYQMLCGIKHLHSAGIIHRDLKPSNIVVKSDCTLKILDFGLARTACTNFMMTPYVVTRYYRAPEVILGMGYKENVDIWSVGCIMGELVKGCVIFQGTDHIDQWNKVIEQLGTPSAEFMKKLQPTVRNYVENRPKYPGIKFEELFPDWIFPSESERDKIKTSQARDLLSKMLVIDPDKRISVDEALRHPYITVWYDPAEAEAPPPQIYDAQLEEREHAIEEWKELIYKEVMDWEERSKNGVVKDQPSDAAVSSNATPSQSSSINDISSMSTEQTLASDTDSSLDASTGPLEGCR
Serine/threonine-protein kinase 10 (Homo sapiens), sequence (O94804 whole entry, looked up): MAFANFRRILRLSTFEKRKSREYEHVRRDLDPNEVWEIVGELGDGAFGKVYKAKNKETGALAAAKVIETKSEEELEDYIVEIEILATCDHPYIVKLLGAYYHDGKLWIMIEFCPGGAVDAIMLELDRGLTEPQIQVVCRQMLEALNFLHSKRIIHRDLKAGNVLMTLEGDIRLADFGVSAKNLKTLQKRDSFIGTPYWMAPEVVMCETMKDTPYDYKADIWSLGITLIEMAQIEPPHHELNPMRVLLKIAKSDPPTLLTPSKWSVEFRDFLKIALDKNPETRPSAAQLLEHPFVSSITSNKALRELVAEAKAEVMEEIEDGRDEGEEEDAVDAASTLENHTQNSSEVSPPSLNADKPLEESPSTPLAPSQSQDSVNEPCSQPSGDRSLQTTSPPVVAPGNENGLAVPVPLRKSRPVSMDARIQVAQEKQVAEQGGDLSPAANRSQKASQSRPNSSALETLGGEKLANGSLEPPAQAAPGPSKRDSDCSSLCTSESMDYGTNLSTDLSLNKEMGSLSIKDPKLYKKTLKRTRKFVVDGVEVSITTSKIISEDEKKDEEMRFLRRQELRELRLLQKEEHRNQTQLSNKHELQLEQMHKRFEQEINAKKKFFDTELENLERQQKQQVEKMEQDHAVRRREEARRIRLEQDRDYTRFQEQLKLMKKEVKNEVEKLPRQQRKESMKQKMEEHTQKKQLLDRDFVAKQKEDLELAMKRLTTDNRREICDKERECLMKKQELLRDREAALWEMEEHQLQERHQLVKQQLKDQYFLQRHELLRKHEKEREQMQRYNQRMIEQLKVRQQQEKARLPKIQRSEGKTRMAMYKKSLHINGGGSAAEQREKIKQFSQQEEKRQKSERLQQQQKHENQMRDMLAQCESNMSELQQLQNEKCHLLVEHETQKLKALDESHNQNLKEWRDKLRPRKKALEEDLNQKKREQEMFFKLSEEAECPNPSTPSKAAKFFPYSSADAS
LIM domain kinase 1 (Homo sapiens), sequence (P53667 whole entry, looked up, the tested form may be a part): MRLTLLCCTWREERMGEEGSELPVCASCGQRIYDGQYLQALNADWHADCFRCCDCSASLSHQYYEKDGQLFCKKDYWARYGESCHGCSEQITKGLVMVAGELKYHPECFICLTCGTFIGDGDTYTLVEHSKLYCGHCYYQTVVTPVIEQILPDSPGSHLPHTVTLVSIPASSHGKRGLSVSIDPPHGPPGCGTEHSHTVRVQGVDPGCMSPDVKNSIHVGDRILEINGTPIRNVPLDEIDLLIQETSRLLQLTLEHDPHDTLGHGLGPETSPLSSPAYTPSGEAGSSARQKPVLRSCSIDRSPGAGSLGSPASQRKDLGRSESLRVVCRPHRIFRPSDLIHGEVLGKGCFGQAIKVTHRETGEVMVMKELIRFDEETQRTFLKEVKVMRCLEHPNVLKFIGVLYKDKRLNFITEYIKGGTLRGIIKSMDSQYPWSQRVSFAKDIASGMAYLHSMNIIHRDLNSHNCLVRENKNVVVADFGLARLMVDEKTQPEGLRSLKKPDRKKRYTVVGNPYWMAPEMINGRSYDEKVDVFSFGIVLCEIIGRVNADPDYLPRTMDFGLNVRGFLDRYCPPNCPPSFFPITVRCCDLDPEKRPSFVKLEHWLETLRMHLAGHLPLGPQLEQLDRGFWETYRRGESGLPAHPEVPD
Mitogen-activated protein kinase 10 (Homo sapiens), sequence (P53779 whole entry): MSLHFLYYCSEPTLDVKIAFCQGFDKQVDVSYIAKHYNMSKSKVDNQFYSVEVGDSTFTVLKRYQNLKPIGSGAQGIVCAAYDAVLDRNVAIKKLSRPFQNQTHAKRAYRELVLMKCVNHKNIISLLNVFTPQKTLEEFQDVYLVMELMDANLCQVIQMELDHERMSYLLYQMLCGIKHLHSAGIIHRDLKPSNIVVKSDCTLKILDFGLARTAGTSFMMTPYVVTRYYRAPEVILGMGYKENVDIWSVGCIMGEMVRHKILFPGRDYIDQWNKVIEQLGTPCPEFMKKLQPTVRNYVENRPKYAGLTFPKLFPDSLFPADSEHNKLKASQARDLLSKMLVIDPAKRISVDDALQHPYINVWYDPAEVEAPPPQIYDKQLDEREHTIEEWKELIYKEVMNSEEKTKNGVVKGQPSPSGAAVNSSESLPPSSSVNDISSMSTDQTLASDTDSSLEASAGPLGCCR
Vascular endothelial growth factor receptor 2 (Homo sapiens), sequence (P35968 whole entry, the tested form may be a part): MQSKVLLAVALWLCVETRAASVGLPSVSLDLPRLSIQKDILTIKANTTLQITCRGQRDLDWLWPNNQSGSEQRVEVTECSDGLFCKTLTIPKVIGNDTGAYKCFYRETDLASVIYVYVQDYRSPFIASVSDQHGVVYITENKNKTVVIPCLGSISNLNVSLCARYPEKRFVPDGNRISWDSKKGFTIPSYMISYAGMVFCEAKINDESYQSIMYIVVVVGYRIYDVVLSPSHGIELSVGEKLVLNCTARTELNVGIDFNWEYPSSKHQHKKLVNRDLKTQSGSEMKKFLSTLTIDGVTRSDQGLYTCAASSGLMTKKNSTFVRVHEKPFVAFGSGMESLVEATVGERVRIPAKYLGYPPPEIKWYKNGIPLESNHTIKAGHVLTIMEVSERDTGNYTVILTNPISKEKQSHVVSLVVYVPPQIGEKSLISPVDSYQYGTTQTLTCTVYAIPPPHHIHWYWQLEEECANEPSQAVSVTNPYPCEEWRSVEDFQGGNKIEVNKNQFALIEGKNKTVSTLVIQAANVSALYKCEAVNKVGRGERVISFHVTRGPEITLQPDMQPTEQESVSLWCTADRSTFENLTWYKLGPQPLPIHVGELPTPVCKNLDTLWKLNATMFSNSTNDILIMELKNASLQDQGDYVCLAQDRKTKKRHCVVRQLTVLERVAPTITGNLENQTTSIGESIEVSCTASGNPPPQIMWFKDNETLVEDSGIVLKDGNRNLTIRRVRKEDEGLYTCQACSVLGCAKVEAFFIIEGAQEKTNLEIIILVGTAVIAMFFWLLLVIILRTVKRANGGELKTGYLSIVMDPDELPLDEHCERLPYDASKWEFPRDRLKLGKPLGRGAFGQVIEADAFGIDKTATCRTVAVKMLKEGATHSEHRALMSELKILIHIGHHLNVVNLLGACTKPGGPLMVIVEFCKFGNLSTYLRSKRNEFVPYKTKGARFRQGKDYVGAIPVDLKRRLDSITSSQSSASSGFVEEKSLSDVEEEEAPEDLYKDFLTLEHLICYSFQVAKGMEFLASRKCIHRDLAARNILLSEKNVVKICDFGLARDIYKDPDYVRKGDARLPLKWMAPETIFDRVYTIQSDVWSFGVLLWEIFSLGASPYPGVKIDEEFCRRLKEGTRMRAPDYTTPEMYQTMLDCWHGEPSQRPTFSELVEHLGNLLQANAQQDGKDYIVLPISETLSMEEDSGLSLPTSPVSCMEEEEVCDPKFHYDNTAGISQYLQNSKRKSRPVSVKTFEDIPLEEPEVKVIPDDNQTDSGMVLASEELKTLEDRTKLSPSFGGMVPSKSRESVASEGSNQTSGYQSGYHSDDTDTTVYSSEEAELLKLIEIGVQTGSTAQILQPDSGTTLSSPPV
Mitogen-activated protein kinase 8 (Homo sapiens), sequence (P45983 whole entry): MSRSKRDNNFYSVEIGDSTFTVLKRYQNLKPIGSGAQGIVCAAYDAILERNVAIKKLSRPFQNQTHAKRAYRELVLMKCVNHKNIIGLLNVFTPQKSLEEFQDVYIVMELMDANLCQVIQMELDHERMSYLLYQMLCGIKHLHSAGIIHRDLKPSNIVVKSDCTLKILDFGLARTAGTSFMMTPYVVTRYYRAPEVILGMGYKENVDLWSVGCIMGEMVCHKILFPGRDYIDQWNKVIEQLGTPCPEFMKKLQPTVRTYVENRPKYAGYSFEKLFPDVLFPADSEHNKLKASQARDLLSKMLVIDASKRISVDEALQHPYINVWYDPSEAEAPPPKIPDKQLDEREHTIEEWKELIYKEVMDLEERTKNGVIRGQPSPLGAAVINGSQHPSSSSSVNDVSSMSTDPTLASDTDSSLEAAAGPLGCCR

SMILES | residual activity [1] | residual activity [2] | residual activity [3] | residual activity [4] | residual activity [5] | residual activity [6] | residual activity [7] | residual activity [8] | residual activity [9] | residual activity [10] | residual activity [11] | residual activity [12] | residual activity [13] | residual activity [14] | residual activity [15] | residual activity [16] | residual activity [17] | residual activity [18] | residual activity [19] | residual activity [20]
Cc1ccc(NC2=CC(=O)c3sc(C)nc3C2=O)cc1 | 101% | 97% | 104% | 113% | 107% | 112% | 92% | 100% | 106% | 83% | 82% | 97% | 89% | 84% | 82% | 98% | 98% | 113% | 105% | 86%
Oc1n[nH]c2nnc(-c3c(-c4ccccc4)nn4ccccc34)cc12 | 102% | 99% | 102% | 104% | 100% | 96% | 87% | 93% | 92% | 52% | 43% | 93% | 89% | 77% | 87% | 91% | 96% | 100% | 79% | 88%
O=C1Nc2ccccc2/C1=C1/Nc2ccccc2/C1=N\OCCC(O)CO (stereo not given) | 2% | 27% | 29% | 13% | 1% | 56% | 61% | 43% | 30% | 5% | 20% | 3% | 1% | 42% | 33% | 30% | 3% | 62% | 70% | 4%
COc1cc2ncc(-c3ccccc3)nc2cc1OC | – | – | – | 92% | 58% | – | – | – | – | 99% | 79% | – | – | – | – | – | – | 90% | 88% | –
Cc1cccc(-c2[nH]c(C(C)(C)C)nc2-c2ccc3c(c2)OCO3)n1 | 103% | – | – | – | – | – | 97% | – | 94% | 90% | 85% | 101% | 79% | – | 95% | 102% | 101% | 87% | 106% | 146%
N#C/C(=C(\N)Sc1ccc(N)cc1)c1ccccc1C(F)(F)F | 96% | 99% | 98% | 101% | 101% | 95% | 100% | 93% | 103% | 114% | 83% | 97% | 97% | 91% | 85% | 105% | 93% | 69% | 83% | 83%
c1ccc(-c2n[nH]c3c2oc2ccccc23)cc1 | 66% | – | – | 92% | 70% | – | – | – | – | 59% | 32% | 5% | 3% | 88% | 64% | – | – | 92% | 70% | –
CO[C@H]1C[C@@H]2CC[C@@H](C)[C@@](O)(O2)C(=O)C(=O)N2CCCC[C@H]2C(=O)O[C@H]([C@H](C)C[C@@H]2CC[C@@H](O)[C@H](OC)C2)CC(=O)[C@H](C)/C=C(\C)[C@@H](O)[C@@H](OC)C(=O)[C@H](C)C[C@H](C)/C=C/C=C/C=C/1C | 113% | 101% | 160% | 103% | 124% | 107% | 90% | 111% | 96% | 108% | 153% | 100% | 96% | 102% | 91% | 101% | 99% | 85% | 90% | 121%
